In all, about 78,000 compounds went through this assay and about 1,800 (2.3%) were called active. Another 27% or so got no clear call; they are omitted. Rule as the data show it: active = inhibition above about 30%; inconclusive = mostly about 10% to 28%; inactive = weaker than that. For the sample, actives were picked, then their nearest neighbours and some compounds at random.
molecular target: Interleukin-1 receptor-like 1 (Homo sapiens) (UniProt Q01638); experiment: blocks human ST2 binding to IL-33, primary screen, biochemical, AlphaLISA (AID 1259354); conditions: AlphaLISA ST2-Fc/biotin-IL-33 interaction, 1 h; at 17 µM, hits give high values
Sequence (Q01638 whole entry, looked up): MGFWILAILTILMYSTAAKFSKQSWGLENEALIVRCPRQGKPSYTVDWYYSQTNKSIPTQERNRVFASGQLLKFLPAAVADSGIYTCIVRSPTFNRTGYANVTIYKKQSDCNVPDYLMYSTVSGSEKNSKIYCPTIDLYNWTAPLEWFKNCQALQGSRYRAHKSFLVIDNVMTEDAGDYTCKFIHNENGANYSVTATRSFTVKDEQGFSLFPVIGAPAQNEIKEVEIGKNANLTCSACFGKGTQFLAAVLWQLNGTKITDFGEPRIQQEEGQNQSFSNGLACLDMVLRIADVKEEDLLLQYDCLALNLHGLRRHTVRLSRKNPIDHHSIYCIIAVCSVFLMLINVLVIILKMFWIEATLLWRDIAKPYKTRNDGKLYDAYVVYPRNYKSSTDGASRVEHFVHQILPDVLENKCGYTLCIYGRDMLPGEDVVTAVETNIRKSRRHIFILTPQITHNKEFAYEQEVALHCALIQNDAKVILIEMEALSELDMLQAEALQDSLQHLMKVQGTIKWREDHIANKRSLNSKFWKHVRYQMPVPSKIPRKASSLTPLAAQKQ

| SMILES | inhibition |
| --- | --- |
| Cc1cccc(C(CC(=O)N2CCOCC2)c2ccccc2)c1O (stereo not given) | inactive |
| CC(C(=O)NC1CC1)N1CCc2[nH]nc(C(c3ccccc3)c3ccccc3)c2C1 (stereo not given) | 97% (active) |
| O=C1C(Nc2ccc(Br)cc2)=CC(=NS(=O)(=O)c2cccs2)c2ccccc21 | 79% (active) |
| CN(C)c1ccc(/C=C2\N=C(c3cccc(I)c3)OC2=O)cc1 | inactive |
| Clc1cccc(CN2CCN(c3ccccn3)CC2)c1 | inactive |
| CCCC(=O)c1c(OC)cc(O)c(CC)c1O | inactive |
| N#CC(c1ccco1)N1CCN(C(C#N)c2ccco2)CC1 (stereo not given) | inactive |
| CCCCN(CC)S(=O)(=O)c1ccc2[nH]c(=O)cc(C(=O)NC3CCCCC3C)c2c1 (stereo not given) | inactive |
| CC(c1cccs1)N(C)Cc1ccc(C#CC(C)(C)O)s1 (stereo not given) | inactive |
| COc1ccc(-c2cc(C(=O)Nc3cccnc3)c3ccccc3n2)cc1 | inactive |
| Cc1cccc(C)c1NC(=O)c1ccc(F)cc1 | inactive |
| COc1ccc(C2=N/C(=C\c3ccc(C(C)C)cc3)C(=O)O2)cc1[N+](=O)[O-] | inactive |
| CCOc1ccc2c(=O)c(Oc3ccc(F)cc3)c(C)oc2c1 | inactive |
| Cc1csc(SCC(=O)N2CCC(c3cc(C(C)C)n[nH]3)CC2)n1 | inactive |
| Cc1cc2c(Nc3cccc(Cl)c3C)ncnc2s1 | inactive |
| CCNc1nc(NCC)n2c(SCC(=O)c3ccc(C(C)(C)C)cc3)nnc2n1 | 36% (active) |
| NC(=O)Cn1cnc2c(cnn2-c2ccc(F)cc2)c1=O | inactive |
| COc1ccc(N2CCN(Cc3nc4c(c(=O)[nH]c(=O)n4C)n3CCCO)CC2)cc1 | inactive |
| Cn1c(=O)cc(SCC(=O)N2CCN(C(=O)c3ccco3)CC2)c2ccccc21 | inactive |
| Cc1ccc(NC(=O)CNCCOc2ccccc2)c(C)c1 | inactive |
| COc1ccc(Nc2ccn(-c3nc(-c4ccccc4)oc3-c3ccccc3)c(=O)n2)cc1 | inactive |
| CSCCC(NS(=O)(=O)c1cccc2nsnc12)C(=O)O (stereo not given) | inactive |
| C/C(=C/c1nsc(Nc2ccc(Cl)cc2)n1)NC1CC(C)(C)NC(C)(C)C1 | inactive |
| O=C1CC(c2ccccc2)=NN1c1ccc([N+](=O)[O-])cc1 | 43% (active) |

| SMILES | inhibition |
| --- | --- |
| COc1ccc2cc(-c3ccccc3NC(=O)CN)ccc2c1 | inactive |
| N#Cc1nc(COc2ccc(Cl)cc2)oc1N1CCCC1 | 73% (active) |
| CC(C)c1ccc(NC2CCCN(C(=O)CCc3nc(-c4ccccc4)no3)C2)cc1 (stereo not given) | inactive |
| Cc1cccc(-c2nc(N3CCCC3)c3ccccc3n2)c1 | inactive |
| CN(Cc1ccccc1)C(=O)CN1C(=O)/C(=C\c2cccc(Cl)c2)Sc2ccccc21 | 44% (active) |
| CCN(CC)C(=O)Cn1cnc2sc(C(=O)Nc3cccc(C(F)(F)F)c3)c(C)c2c1=O | inactive |
| CCc1c(-c2ccccc2)nc2ccccc2c1C(=O)NCC1CCCO1 (stereo not given) | inactive |
| COc1ccc(-c2oc3ncn(Cc4ccco4)c(=N)c3c2-c2ccc(OC)cc2)cc1 | 31% (active) |
| O=C1CCC(C(=O)N2CCN(Cc3cccnc3)CC2)CN1CC1CCCCC1 (stereo not given) | inactive |
| COc1cc2c(cc1OC)[C@H]1CN3CCc4cc(OC)c(OC)cc4[C@@H]3CN1CC2 | inactive |
| Fc1cccc(Cl)c1C1CC(c2ccccc2)Nc2ncnn21 (stereo not given) | inactive |
| CN(Cc1ccccc1)C(=O)c1cc(-c2ccc(Cl)cc2)on1 | inactive |
| Fc1ccccc1CSc1nnc2c(n1)OC(c1cccnc1)Nc1ccccc1-2 (stereo not given) | inactive |
| O=c1oc2ccccc2c(O)c1C=Nc1ccc(I)cc1 | inactive |
| COc1ccc(C(=O)NC(Nc2ccccc2Cl)C(Cl)(Cl)Cl)cc1 (stereo not given) | inactive |
| CCOc1ccc(C(=O)NC2CC(=O)N(c3ccc(OCC)cc3)C2)cc1 (stereo not given) | inactive |
| COc1cc(/C=C2\C(=O)Nc3ccc(Br)cc32)ccc1O | inactive |
| CCC(C)(C)C1CCc2c(sc(NC(=O)c3cc(OC)c(OC)c(OC)c3)c2C(N)=O)C1 (stereo not given) | inactive |
| CCc1ccc(S(=O)(=O)N=C2C=C(Br)C(=O)c3ccccc32)cc1 | 36% (active) |
| COCCNC(=O)C1C2C=CC3(CN(Cc4ccccc4Cl)C(=O)C13)O2 (stereo not given) | inactive |
| O=[N+]([O-])c1cnc(N2CCN(Cc3ccccc3)CC2)c([N+](=O)[O-])c1 | 30% (active) |
| O=C(c1ccco1)N1CCN(c2ccc([N+](=O)[O-])cc2)CC1 | inactive |
| CCOC(=O)CSC1=C(C#N)C(c2ccccc2)CC(=O)N1 (stereo not given) | inactive |
| CC1=Nc2c(ccc3cccnc23)C1(C)C | 36% (active) |

| SMILES | inhibition |
| --- | --- |
| N#Cc1c(-n2ncnc2-c2ccc3c(c2)OCO3)sc2c1CCCC2 | 47% (active) |
| COc1cc(OC)cc(C(=O)Nc2cc(N3CCCS3(=O)=O)ccc2OC)c1 | inactive |
| CCSc1ncc(CN2CC[C@@H](N(C)CCc3ccccn3)[C@H](O)C2)cn1 | inactive |
| O=C(O)c1cccc(N=Cc2nc(-c3ccc(Br)cc3)oc2O)c1 | inactive |
| CN(C)CC1(O)CCCN(C(=O)c2ccc(-n3ccnc3)cc2)CC1 (stereo not given) | inactive |
| Cc1c(CCC#N)c(-n2ccnc2)n2c(nc3ccccc32)c1C#N | inactive |
| O=C(c1ccccc1Cl)N1CCCCC1 | inactive |
| Cc1cc(=O)[nH]c(SCC(=O)Nc2ccc(F)cc2)n1 | inactive |
| CCCOc1ccc(CC(=O)O)cc1OC | inactive |
| Cc1cc(C(=O)N(CC2CCN(C3Cc4ccccc4C3)CC2)CC2CCCO2)nc(C)n1 (stereo not given) | inactive |
| COc1ccc(Nc2nc(Cl)nc(NCc3ccco3)n2)cc1 | inactive |
| N#CC(C(=O)Nc1cccc(C(F)(F)F)c1)=C1CCCCCC1 | inactive |
| OCCNc1c(F)c(F)nc(N2CCOCC2)c1F | inactive |
| CCN(CC)C(=O)[C@@H]1C[C@H](n2cc(Cn3c(C)nc4ccccc43)nn2)CN1 | inactive |
| CCn1c(C)csc1=Nc1cccc(C(F)(F)F)c1 | inactive |
| O=C(Nc1ccc([N+](=O)[O-])cc1Cl)c1cccc(Br)c1 | inactive |
| CS(=O)(=O)n1nnc2ccccc21 | inactive |
| CC(CN1CCN(C)C2(CCN(C(=O)c3ccco3)CC2)C1)c1ccccc1 (stereo not given) | 30% (active) |
| COC(=O)CNS(=O)(=O)c1ccc(OC)cc1 | inactive |
| O=C(CN1CCOC1=O)NCc1cnn2ccccc12 | inactive |
| OCc1ccc(CN2CCC(n3cc(C4CCCCC4)nn3)CC2)o1 | inactive |
| CCOC(=O)c1c(C)n(C)c2ccc(OC(=O)c3ccc(OC)cc3)cc12 | inactive |

Source: PubChem BioAssay AID1259354 (Paczesny and Yang Labs, IUPUI and University of Michigan, 2018)
